From PubChem BioAssay AID504336 (NMMLSC, 2011)
Activity calls are given as the source filed them.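 Rule for the calls: active = compounds whose GFP signal falls below 65% of the DMSO control level; inconclusive = fewer than 70 yeast cells counted in the well; inactive = the rest.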

Assay: TOR branch reporter RPL19A-GFP response – cell-based, S. cerevisiae, third cherry pick, flow cytometry, confirmation (AID 504336);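 note: median GFP fluorescence of all gated yeast cells by flow cytometry; ratio of well median fluorescence to plate mean of DMSO wells with DMSO = 100%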
Conditions: S. cerevisiae RPL19A-GFP strain, 3 h, at 10 µM, hits give low values

GFP response relative to DMSO, inactive:
CC(=O)Nn1cnc2c(c1=O)C1(CCCC1)Cc1ccccc1-2 99.3%
COc1ccc(OC)c2c(C)cc(C)nc12 98.5%
CC1=CN2C(=N)/C(=C/c3ccco3)C(=O)N=C2S1 106%
CC(C)Nc1ncnc2ccc(Br)cc12 97.8%
Oc1c(Br)cc(Br)c2cccnc12 88.3%
CS(=O)(=O)c1nc(-c2ccc(F)cc2)cc(C(F)(F)F)n1 97.8%
Nc1cccc2c1C(=O)c1ccc(Cl)cc1C2=O 102%
COc1cccc(NC(=O)CC(C)=O)c1 99.1%
Cc1ccc2nc(-c3ccc(NC(=O)c4cccnc4)cc3)oc2c1 97.2%
COc1cccc2c(=O)c(C(=O)O)c[nH]c12 98.3%
COc1ccc(OC)c2c(=O)cc(C(=O)O)[nH]c12 92.3%
CCN(CC)C(=O)Oc1ccnc2cc(Cl)ccc12 103%
COc1ccc(N/C=C/C(=O)c2ccc(Cl)cc2)cc1 102%
CCC(=O)Nn1cnc2c(c1=O)C1(CCCCC1)Cc1ccccc1-2 103%
OCCN1CCN(c2ncnc3ccc(Br)cc23)CC1 102%
Cc1cccc(C)c1Nc1ncnc(N)c1[N+](=O)[O-] 98.5%
OCCNc1ncnc2ccc(Br)cc12 99.8%
O=C(Nc1ccccc1)O/N=C1\CCCCC1c1ccc([N+](=O)[O-])cc1[N+](=O)[O-] (centres undefined) 96.5%
Oc1c(I)cc(Cl)c2cccnc12 86%
